Measurements taken from the supplement of paper PMC5919970.
Where a name gives a salt, the structure may show the parent alone. In all, about 2,000 compounds were measured (“fractional viability relative to vehicle”: median about 0.92, lowest 2% from about 0.11 on). This is one part of a sample in which the lowest values are shown more often than they occur.

System: TYKNU
Assay: fractional viability relative to vehicle; TYKNU is a high-grade serous ovarian cancer line; higher = less growth inhibition
Settings: 72 h, genotype: OPA1 knockout (sgOPA1 #2)
How it was run: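 TYKNU control cells or lentiCRISPRv2 knockout derivatives were plated at 500 cells per well in duplicate into drug-stamped 384-well plates holding a ~2100-compound library at 2 or 10 μM. Culture was in RPMI 1640 with 10% FBS at 37 °C in 5% CO2, with 72 h of drug treatment. Viability was measured by Cell Titer Glo luminescence, and the averaged duplicate treatment wells were normalised to duplicate control wells at the same plate position.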

SMILES	fractional viability (2uM)	fractional viability (10uM)
O=C(O)CCC(=O)Nc1ccc(Br)cn1 [Bikinin]	0.818	0.759
O=[N+]([O-])c1ccc(Nc2nc(N3CCOCC3)nc(N3CCOCC3)n2)cc1	0.893	0.934
Cc1c(CN2CCN(C(=O)[C@H](C)O)CC2)sc2c(N3CCOCC3)nc(-c3cnc(N)nc3)nc12	0.392	0.376
CCCC(=O)Nc1cccc(NC(=O)c2ccccc2Br)c1	1	1.07
COc1ccc(C2=N[C@@H](c3ccc(Cl)cc3)[C@@H](c3ccc(Cl)cc3)N2C(=O)N2CCNC(=O)C2)c(OC(C)C)c1 [Nutlin-3a]	0.481	0.367
CC(C)Nc1cc(-c2c[nH]c(C(=O)N[C@H](CO)c3cccc(Cl)c3)c2)c(Cl)cn1	0.453	0.36
COC(=O)N1CCN(Cc2cccc(NC(=O)Nc3ccc(C)nc3)c2F)CC1	1.01	0.982
COCC[n+]1c2c(n(Cc3cnccn3)c1C)C(=O)c1ccccc1C2=O [YM155 (Sepantronium Bromide)]	0.06	0.0555
CCOC(=O)c1[nH]c2cc(Cl)ccc2c1C(C(=O)NC(C)(C)C)N(C=O)Cc1ccc(Cl)cc1 (configuration not stated)	0.864	0.464
COc1nccc(-c2c(-c3ccc(F)cc3)ncn2C2CCC(O)CC2)n1 (configuration not stated)	0.999	0.786
[I-].[K+] [Potassium Iodide]	1.07	0.971
c1ccc(Cn2c(-c3ccc(OC[C@H](C4CCNCC4)n4c(-c5ccccc5)nc5ccccc54)cc3)nc3ccccc32)cc1 [Deltarasin]	1.14	0.0644
NC[C@@](O)(c1ccc(Cl)cc1)c1ccc(-c2cn[nH]c2)cc1	0.858	0.87
Cc1nc(N(C)C(=O)Cc2ccc(-c3ccccn3)cc2)sc1S(N)(=O)=O [Pritelivir (BAY 57-1293)]	0.924	0.791
Cc1cncc(CN2CCC(=C3c4ccc(Cl)cc4CCc4cccnc43)CC2)c1 [Rupatadine Fumarate]	1.06	0.915
C=CC[N+]1([C@H]2C[C@H]3[C@@H]4CC[C@H]5C[C@H](O)[C@@H](N6CCOCC6)C[C@]5(C)[C@H]4CC[C@]3(C)[C@H]2OC(C)=O)CCCC1 [Rocuronium Bromide]	1.16	1.11
CO[C@@H](C(=O)N1Cc2[nH]nc(NC(=O)c3ccc(N4CCN(C)CC4)cc3)c2C1)c1ccccc1	0.964	0.815
O=C(NC1CCN(CCCCC2(C(=O)NCC(F)(F)F)c3ccccc3-c3ccccc32)CC1)c1ccccc1-c1ccc(C(F)(F)F)cc1 [Lomitapide Mesylate]	0.887	0.0779
Nc1nc(=S)c2ncn([C@H]3C[C@H](O)[C@@H](CO)O3)c2[nH]1	1.03	0.763
O=C(O)C(S)=Cc1c[nH]c2ccc(F)cc12	0.79	0.825
c1nc2c(NC3CCCCC3)nc(Nc3ccc(N4CCOCC4)cc3)nc2[nH]1 [Reversine]	0.571	0.342

SMILES	fractional viability (2uM)	fractional viability (10uM)
O=C1NC(=O)/C(=C/c2ccc(-c3ccc(F)cc3O)o2)S1	0.814	0.742
C1=N/C2=N/c3ccc(OCCN4CCCC4)c(c3)COC/C=C/COCc3cccc(c3)C(=C1)N2 [Pacritinib (SB1518)]	0.318	0.0734
COCC(=O)NC/C=C/c1ccc2ncnc(Nc3ccc(Oc4ccc(C)nc4)c(C)c3)c2c1	1.29	1.17
Clc1cccc(CN=C2Nc3ccccc3NC23CCNCC3)c1 [Liproxstatin-1]	0.816	0.729
O=C(c1ccc(OCCCc2c[nH]cn2)cc1)C1CC1 [Ciproxifan]	1.1	0.986
C=CC(=O)Nc1cccc(Oc2nc(Nc3ccc(N4CCN(C)CC4)cc3OC)ncc2Cl)c1	0.964	0.766
O=C(O)c1ccccc1C(=O)Nc1ccc(-c2ccccc2)cc1 [Kartogenin]	0.838	0.747
O=C1c2ccccc2C(=O)c2c1ccc(O)c2O [Alizarin]	1.19	0.838
O=C(NO)c1cccc(C(=O)NCCc2ccccc2)c1	0.926	0.933
CCOc1cn(-c2ccc(F)cc2C)nc1C(=O)Nc1ccc(Oc2ccnc3cc(OC)c(OC)cc23)c(F)c1	0.919	0.773
CCOc1cc(C(C)(C)C)ccc1C1=N[C@@](C)(c2ccc(Cl)cc2)[C@@](C)(c2ccc(Cl)cc2)N1C(=O)N1CCN(CCCS(C)(=O)=O)CC1	0.49	0.469
COc1ccc(-c2nc(N3CCOCC3)c3sc(CN(C)c4ncc(C(=O)NO)cn4)cc3n2)cn1	0.118	0.115
N#C/C(=C\c1ccc(O)c(O)c1)C(=O)NCc1ccccc1 [AG-490 (Tyrphostin B42)]	1.03	1.08
CN(NC(=O)CC(=O)NN(C)C(=S)c1ccccc1)C(=S)c1ccccc1 [Elesclomol (STA-4783)]	0.0864	0.107
NC(=O)c1nc(F)cnc1O [Favipiravir (T-705)]	0.744	0.765
C=CC(=O)Nc1cc(Nc2nccc(-c3c[nH]c4ccccc34)n2)c(OC)cc1N(C)CCN(C)C	0.542	0.0815
CC(=O)c1cc([N+](=O)[O-])c(Sc2ccc(F)cc2F)s1	0.985	0.596
COc1ccc(C2=N[C@@H](c3ccc(Cl)cc3)[C@@H](c3ccc(Cl)cc3)N2C(=O)N2CCNC(=O)C2)c(OC(C)C)c1 [Nutlin-3]	0.858	0.623
C/C=C1\NC(=O)[C@H]2CSSCC/C=C/[C@H](CC(=O)N[C@H](C(C)C)C(=O)N2)OC(=O)[C@H](C(C)C)NC1=O [Romidepsin (FK228, Depsipeptide)]	0.0685	0.0492
Cc1cccc(-c2[nH]c(C(C)(C)C)nc2-c2ccc3nccnc3c2)n1	1.28	1.26
CC(C)n1cnc2c(NCCc3ccc(O)cc3)nc(-c3csc4ccccc34)nc21 [StemRegenin 1 (SR1)]	1.1	0.769

SMILES	fractional viability (2uM)	fractional viability (10uM)
COc1cccc2c1C(=O)c1c(O)c3c(c(O)c1C2=O)C[C@@](O)(C(=O)CO)C[C@@H]3O[C@H]1C[C@H](N)[C@H](O)[C@H](C)O1 [Doxorubicin (Adriamycin)]	0.738	0.726
CN(C)CCOc1ccc(-c2nc(-c3ccncc3)c(-c3ccc4c(c3)CC/C4=N\O)[nH]2)cc1	0.833	0.0595
NC(=O)c1ccc(N(C(N)=O)c2c(F)cccc2F)nc1-c1ccc(F)cc1F	1.19	1.05
CCC1C/C(=C\c2cccnc2)C(=O)/C(=C/c2cccnc2)C1 (configuration not stated)	0.442	0.189
CCC[C@H](NC(=O)/C(C#N)=C/c1cccc(Br)n1)c1ccccc1 [Degrasyn (WP1130)]	0.343	0.0765
C=CC(=O)Nc1cccc(Nc2nc(Nc3ccc(NC4CN(CCF)C4)cc3OC)ncc2C(F)(F)F)c1	0.897	0.432
Cn1cc(-c2cnn3c(N)c(Br)c([C@@H]4CCCNC4)nc23)cn1	0.571	0.814
CNC(=O)c1ccccc1Oc1nc(Nc2cc(OC)c(OC)c(OC)c2)ncc1Br	0.717	0.828
Cc1c(C(=O)NN2CCCCC2)nn(-c2ccc(Cl)cc2Cl)c1-c1ccc(I)cc1	0.982	0.754
CC(=O)Nc1cccc2c1c(Sc1ccc(Cl)cc1)c(C)n2CC(=O)O	0.976	0.913
O=C(O)CCCN1CCC(O[C@@H](c2ccc(Cl)cc2)c2ccccn2)CC1 [Bepotastine Besilate]	1.14	0.923
Cc1cc(C(N)=O)ccc1-n1c(CCC(=O)O)ccc1-c1ccc(-n2ccnc2)cc1	0.877	0.84
C[C@H](Nc1ncnc2nc[nH]c12)c1cc2cccc(Cl)c2c(=O)n1-c1ccccc1	0.926	1.05
O=C(N/N=C/c1cc(O)c(O)cc1O)c1cc2ccccc2cc1O [Dyngo-4a]	1.04	1.16
NC(=O)c1noc([C@H](CCCC2CCCCC2)CC(=O)NO)n1	1.1	0.853
O=C(/C=C/c1ccc2ccccc2n1)c1ccncc1	0.472	0.11
O=C(c1ccc(C(=O)N2CCC(N3CCCC3)CC2)c(Nc2ccccc2)c1)N1CCC(N2CCCC2)CC1	0.924	0.857
CC(C)[C@H](N)C(=O)OCC(CO)OCn1cnc2c(=O)[nH]c(N)nc21 (some centres not stated) [Valganciclovir HCl]	0.846	0.832
Cc1cc(Nc2ncc(Cl)c(Nc3ccccc3S(=O)(=O)C(C)C)n2)c(OC(C)C)cc1C1CCNCC1	0.376	0.0286
